Only some compounds are listed: those with a hit (about 2.4% of all), similar ones and a draw of the others.
Cruzain Triton – cruzain (T. cruzi) inhibition with detergent | P25779 | Potency, µM, hits mostly inhibitors | 200,000 compounds, 0.43% hits | purified cruzain, Z-FR-AMC fluorescence, 0.01% Triton; also: nearly all actives have a fitted effect of over 40% in size
Target sequence (P25779 123-467 limits assumed): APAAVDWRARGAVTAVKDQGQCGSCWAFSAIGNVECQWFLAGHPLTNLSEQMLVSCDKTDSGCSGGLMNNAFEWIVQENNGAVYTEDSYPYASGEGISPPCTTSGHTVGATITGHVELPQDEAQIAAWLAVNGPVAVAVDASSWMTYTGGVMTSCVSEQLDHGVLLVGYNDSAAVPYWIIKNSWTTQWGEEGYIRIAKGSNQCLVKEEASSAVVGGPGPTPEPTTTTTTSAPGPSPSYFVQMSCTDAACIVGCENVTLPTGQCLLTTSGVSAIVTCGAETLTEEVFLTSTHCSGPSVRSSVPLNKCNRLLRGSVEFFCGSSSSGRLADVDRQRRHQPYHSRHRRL
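Purified cruzain (1.5 nM final) was preincubated with compounds for 15 min at room temperature in 100 mM sodium acetate pH 5.5, 5 mM DTT, 0.01% Triton X-100. Reaction started with 2 uM Z-FR-AMC; AMC fluorescence change over 60 s gave activity.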
Cruzain inh noDet – inhibitors of Trypanosoma cruzi cruzain without detergent; purified cruzain, Z-FR-AMC fluorescence, no detergent; 200,000 compounds, 2.3% hits; Potency, µM, most hits filed as inhibitors; AID 1476; also: nearly all actives have a fitted effect of over 40% in size
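Detergent-free condition (0.00005% Triton X-100) in acetate buffer pH 5.5 with DTT. 1.5 nM enzyme and compound were pre-mixed 15 min, then 2 uM Z-FR-AMC substrate added; reaction progress from fluorescence change between first and third reads (60 s).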
Each line names hits and unclear results; the compound was inactive in the other large screens. Calls follow the shape of the dose curve; as a rule, active = well fitted curve in the direction sought with a large enough effect; inconclusive = small, poorly fitted or top-dose-only effect, or another doubt; inactive = no such curve, though single readings can be large; an effect the other way counts as inactive or inconclusive.

COc1ccc2cc(C(=O)NCc3ccc4c(c3)CCN4C(=O)c3ccc(C)cc3)[nH]c2c1	Cruzain inh noDet 12.6µM
CN(C(=O)c1ccc2c(Cl)c3c(nc2c1)CCC3)c1ccccc1F	Cruzain inh noDet inconclusive
Cc1occc1C(=O)N=Nc1c(O)[nH]c2ccc(Br)cc12	Cruzain inh noDet 13µM
Cc1cc(C)c(-c2cc(NC(=O)COC(=O)c3ccc(C#N)cc3)n(-c3ccccc3)n2)cc1C	Cruzain inh noDet 15.8µM
CN(C)c1ccc(CNC(=O)C2CCN(S(=O)(=O)c3cn(C)cn3)CC2)cc1	none
CC1(c2cc([N+](=O)[O-])cc([N+](=O)[O-])c2)CC(C)(C)N(C(=O)c2ccccc2)c2ccccc21 (configuration not stated)	Cruzain inh noDet 10µM
COc1cccc(NS(=O)(=O)c2ccc3[nH]cc(C(=O)NCCc4ccc(C)cc4)c(=O)c3c2)c1	Cruzain inh noDet 13µM
Cc1csc(NC(=O)Nc2ccc(Cl)cc2)n1	Cruzain inh noDet inconclusive
CCn1c(C)cc(/C=C2\SC(=O)N(CC(=O)Nc3ccc(C)c(C)c3)C2=O)c1C	Cruzain inh noDet 15.8µM
CN(C)CCNC(=O)c1cc2c(=O)n(C)c3ccccc3c2n1C	Cruzain Triton 25µM, Cruzain inh noDet inconclusive
CC1=Nc2cccc3cccc(c23)N1	none
N#Cc1cccc(-c2cc(NCc3ccccc3)ncn2)c1	none
COc1cccc(CNCc2cccn2-c2nnc(N3CCN(c4ccccc4)CC3)s2)c1	none
COc1cc(/C=C(\C#N)c2nc3ccc(C)cc3[nH]2)ccc1OC(C)C	none
COc1ccc(/C=C/C=N/NC(=O)COc2ccc(OC)cc2)cc1	none
COc1cccc(-c2nnc3n2N=C(c2cccc(Br)c2)CS3)c1	Cruzain inh noDet 7.94µM
COC(=O)N1CCC2(CCCN(Cc3nccs3)C2)CC1	none
COc1cc(OC)c(NC(=O)Cn2c(=O)cc(C(F)(F)F)c3c(C)nn(C)c32)cc1Cl	none
CCCN1CCN(CCNC(=O)Nc2cc(OC)cc(OC)c2)CC1	none
Cc1cc(NC(=O)CSc2nc3c(sc4ccccc43)c(=O)n2CCc2ccccc2)n[nH]1	Cruzain inh noDet 7.94µM
O=C1C(Cl)=C(N2CCOCC2)C(=O)N1c1ccccc1Cl	Cruzain Triton inconclusive
CC(=O)c1c(C)[nH]c(C(=O)Nc2nc(-c3ccc(-c4ccccc4)cc3)cs2)c1C	Cruzain inh noDet 10µM
COc1ccc(NC(=O)c2ccc(CNS(=O)(=O)c3ccc4c(c3)C(C)(C)C(=O)N4C)cc2)cc1	none
CC(=O)Nc1ccc(NC(=O)C(C)OC(=O)/C=C/c2cn(-c3ccccc3)nc2-c2cccnc2)cc1 (configuration not stated)	Cruzain inh noDet inconclusive
Cc1ccc(CNC(=O)C2CCN(S(=O)(=O)Cc3ccccc3)CC2)cc1	none
Cc1ccc(C)c(S(=O)(=O)N2CCN(C(C(=O)Nc3ccc(F)cc3)c3ccccc3)CC2)c1 (configuration not stated)	Cruzain inh noDet 25µM
Cc1cc(Nc2ccc(Br)c(C)c2)n2nc(-c3ccco3)nc2n1	none
CCCCC(CC)CNC(=O)CCCn1c(=O)[nH]c2ccsc2c1=O (configuration not stated)	none
COc1ccc(-c2c3c(nc4sc5c(=O)[nH]c(C)nc5c24)CCC3)cc1	none
O=[N+]([O-])c1cccc(-c2ccc(C(=S)N3CCN(c4ccc(F)cc4)CC3)o2)c1	Cruzain inh noDet 25µM
O=C(NC(=S)Nc1ccccc1N1CCCC1)c1ccc([N+](=O)[O-])cc1	Cruzain inh noDet inconclusive
COCCn1nnnc1CN(Cc1cc2cc(OC)c(OC)cc2[nH]c1=O)C1CCCC1	none
O=C(/C=C\NCC(=O)c1ccccc1)c1ccc2ccccc2c1	Cruzain inh noDet 31.6µM
Cc1cccc(N(CC(=O)Nc2ccc(Br)cc2)S(C)(=O)=O)c1C	none
CC(C)CCNC(=O)c1cc(-c2cccnc2)nc2ccc(S(=O)(=O)N3CCC(C)CC3)cc12	none
O=C(c1ccco1)n1nc(-c2ccccc2)nc1NCc1ccc(F)cc1	none
COc1cc(NC(=O)Cn2c(=O)n(Cc3ccco3)c(=O)c3sc4ccccc4c32)cc(OC)c1	none
Cc1nn(C)c2c1c(-c1ccccc1)cc(=O)n2CC(=O)NC(C)C	none
Cc1cc(C)c(S(=O)(=O)N2CCN(c3ccc([N+](=O)[O-])c(-n4nc(C)cc4C)c3)CC2)c(C)c1	Cruzain inh noDet 20µM
O=C(CSc1nc2ccccc2[nH]1)c1ccc2c(c1)OCO2	Cruzain inh noDet 2.51µM
O=C(Cc1ccccc1)c1nc2ccccc2s1	none
O=C(NCCS(=O)(=O)N1CCN(c2ccc(F)cc2)CC1)c1cccc(C(F)(F)F)c1	none
Cc1ccc(NC(=O)CCn2nc(C)c(S(=O)(=O)N3CCCCC3)c2C)cc1Cl	Cruzain inh noDet inconclusive
O=C(Nc1ccc(Cl)cc1)Nc1ccc(N2CCCC2)c(S(=O)(=O)Nc2ccccc2Cl)c1	Cruzain inh noDet inconclusive
Cc1ccccc1C(=O)NNC(=O)c1ccc(F)cc1	none

Bioassay records deposited in PubChem BioAssay by National Center for Advancing Translational Sciences (NCATS).
